Assay outcomes as filed in PubChem.
GIRK2 act: Activators of human GIRK2-containing channels | activation (% efficacy), % for hits at 37.5 µM | 34,000 tested, under 10 active | P48051 | HEK293 GIRK2/NPY4 cells, thallium flux fluorescence | AID 1259324;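 active = primary screen hit, no activity in plain HEK293 cells, and in GIRK2-only cells above 5% efficacy rising with concentration; inactive = the rest, including fluorescent compounds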;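 also: efficacy is normalized control-subtracted fluorescence 15 s after thallium addition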
Target sequence (P48051 whole entry, looked up): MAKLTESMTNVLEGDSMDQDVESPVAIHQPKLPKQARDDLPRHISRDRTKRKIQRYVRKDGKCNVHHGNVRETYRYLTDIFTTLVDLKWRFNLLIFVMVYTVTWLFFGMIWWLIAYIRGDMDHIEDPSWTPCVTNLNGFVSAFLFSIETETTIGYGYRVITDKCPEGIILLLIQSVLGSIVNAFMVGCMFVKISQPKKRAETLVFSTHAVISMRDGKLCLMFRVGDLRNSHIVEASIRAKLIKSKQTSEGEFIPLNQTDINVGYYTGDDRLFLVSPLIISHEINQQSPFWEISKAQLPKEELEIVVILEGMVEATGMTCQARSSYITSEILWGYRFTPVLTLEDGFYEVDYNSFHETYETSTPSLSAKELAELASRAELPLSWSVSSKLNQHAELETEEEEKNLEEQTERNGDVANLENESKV
AMPAR-TARP mod: modulates AMPAR-stargazin complexes; calls only at 30 µM; AID 1259245; hit rate 3.5% among 40,000; O88602+P19491; HEK293 GluA2+stargazin, membrane potential dye (FDSS), glutamate EC50; hits were called plate by plate, in both directions;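 active = any of four per-well response measures lying three or more SD from its plate-wide compound average, in either direction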
Active calls of the source: *; i = inactive; nt = not tested or not shown; + = active, no number; ! = not active in a repeat. The entries come from a sample that favours hits as a whole.

SMILES | GIRK2 act | AMPAR-TARP mod
N#CC1(C(=O)NCCc2cccs2)CC1 | i | nt
COc1ccccc1NC(=O)C(C)Sc1nnnn1-c1ccc(Cl)cc1 (stereo not drawn) | nt | i
O=C(CC1SC(=O)N(CC(=O)c2ccccc2)C1=O)Nc1ccc(Br)cc1 (stereo not drawn) | i | i
CN(C)C(CNC(=O)c1ccccc1Cl)c1cccc2ccccc12 (stereo not drawn) | nt | i
O=C(NCCC1=CCCCC1)C(=O)NCC1COC2(CCCC2)O1 (stereo not drawn) | i | i
COc1cc(NC(=O)Cn2cnc3c(sc4nc(C)cc(C)c43)c2=O)cc(OC)c1 | i | i
N#C/C(=C\c1ccnc2ccccc12)c1nc(-c2ccc(F)cc2)cs1 | i | i
COc1ccc2nc(N(CCN3CCOCC3)C(=O)c3ccc4c(c3)OCCO4)sc2c1 | nt | +
CCCS(=O)(=O)N1CCCc2cc(NS(=O)(=O)c3cc(C)ccc3OC)ccc21 | nt | +
COc1ccc(-c2ccc(N3CCCC(C(=O)N4CCc5ccccc54)C3)nn2)cc1 (stereo not drawn) | i | i
COC(=O)c1c(NC(=O)c2ccco2)sc2c1CC(C)(C)NC2(C)C | i | +
O=C(NCCc1ccccc1)c1ccc2c(=O)n(Cc3ccccc3Cl)c(=S)[nH]c2c1 | i | i
COCC(=O)N1CCCc2ccc(NC(=O)c3cn(C)nc3OC)cc21 | i | i
Cn1ccc(C(=O)N=c2sc3cc4c(cc3n2C)OCCO4)n1 | i | i
Cc1ccc(Cl)cc1N1CCN(C(=O)Cn2c(-c3cnccn3)nc3ccccc32)CC1 | i | +
COc1cccc(S(=O)(=O)NCC(O)(c2ccccc2)C2CC2)c1 (stereo not drawn) | i | i
CCCCCCCCCn1c(N2CCNCC2)nc2c1c(=O)[nH]c(=O)n2C | 9.0%* | +
COc1ccccc1S(=O)(=O)N1CCC(Cn2cnc3ccccc32)CC1 | i | i
O=C(NCC(O)(c1cccs1)C1CC1)c1ccco1 (stereo not drawn) | i | i
C=CCN1C(=O)SC(CC(=O)Nc2ccc(Br)cc2)C1=O (stereo not drawn) | i | +
COc1ccc(CC(=O)Nc2ccc(CC(=O)N3CCCC3)cc2)cc1OC | i | i
COc1cccc2cc(C(=O)N(Cc3cccn3C)C3CC3)c(=O)oc12 | i | nt
Cc1cc(C)c(S(=O)(=O)N(C)c2ccc(Cl)cc2)cc1N(C)S(=O)(=O)c1ccccc1 | nt | +
CCn1nnc2c(NC(C)COC)ncnc21 (stereo not drawn) | i | i
COC(=O)NCC1(c2ccc(OC)cc2)CCCC1 | i | i
SMILES | GIRK2 act | AMPAR-TARP mod
COc1cc(Cn2c(=O)c3c(N4CCN(C(C)=O)CC4)ccnc3n(C)c2=O)cc(OC)c1 | nt | i
O=C(NCC(O)(c1ccccc1)C(F)(F)F)c1cccc(C(F)(F)F)c1 (stereo not drawn) | i | +
COc1ccc(-c2cc(C(F)F)n3ncc(C(=O)Nc4cccc(Cl)c4C)c3n2)cc1 | nt | i
COc1ccc(C(CNC(=O)c2cccc([N+](=O)[O-])c2C)N2CCOCC2)cc1 (stereo not drawn) | nt | +
CS(=O)(=O)N1CCCC(C(=O)N(Cc2ccccc2)Cc2ccccc2)C1 (stereo not drawn) | i | i
Cn1cccc1CN(C1CC1)S(=O)(=O)c1ccccc1 | i | nt
CN1CCN(c2nc3c(c(=O)[nH]c(=O)n3C)n2CC(=O)c2ccc([N+](=O)[O-])cc2)CC1 | nt | +
Cc1ccnc(Nc2ccc(NCCNC(=O)/C=C/c3ccccc3)nn2)c1 | i | nt
COCCn1c(=S)[nH]c2cc(C(=O)N3CCN(c4ccccc4)CC3)ccc2c1=O | i | i
CCn1ccc(C(=O)N(Cc2ccccn2)c2nc3ccc(OC)cc3s2)n1 | i | nt
O=C(CCCCCn1c(=S)[nH]c2ccc(Br)cc2c1=O)NC1CCCC1 | i | nt
O=C(CCCS(=O)(=O)c1ccccc1)Nc1nc(-c2ccc(Cl)s2)cs1 | i | i
COc1cccc2cc(C(=O)Nc3ccc4c(c3)C(=O)N(C)CCO4)oc12 | i | i
COc1ccc(CCNC(=O)COc2c(C)ccc(C)c2C)cc1OC | i | i
CCC(C)NC(=O)CCc1csc(NC(=O)c2ccc[nH]c2=O)n1 (stereo not drawn) | i | i
COc1ccc(S(=O)(=O)Nc2ccc(C(=O)Nc3sc4c(c3C(N)=O)CCC(C)C4)cc2)cc1 (stereo not drawn) | i | i
COCCn1c(N)c(-c2nc3ccccc3n2C)c2nc3ccccc3nc21 | i | +
CCOC(=O)c1ccccc1NC(=O)CN1CCC(c2nnc(-c3ccco3)o2)CC1 | i | +
CCSc1ccccc1C(=O)NCC1(c2ccc(OC)cc2)CCCC1 | i | +
CCOC(=O)c1ccccc1NC(=O)CSc1c(C)cnc2c1c(=O)n(C)c(=O)n2C | i | i
COc1cccc(C(CNC(=O)Nc2ccc(Cl)cc2)N2CCOCC2)c1 (stereo not drawn) | i | +
O=C(C1=C(O)C(=O)N(CCCn2ccnc2)C1c1cccs1)c1cc2ccccc2o1 (stereo not drawn) | nt | i
Cc1cc(OCC(=O)N2CCN(c3ccc4nncn4n3)CC2)ccc1Cl | i | i
C=CCN1CC(c2nc3ccccc3n2Cc2ccc(C)cc2)CC1=O (stereo not drawn) | nt | i
CC(C)N(CC#CCNS(=O)(=O)c1cc(F)ccc1F)C(C)C | nt | i
SMILES | GIRK2 act | AMPAR-TARP mod
COC(=O)c1ccc2occ(-c3oc4ccc(C(=O)OC)cc4c3O)c2c1 | i | +
CCOc1ccc(-n2nnnc2SCC(=O)Nc2ccc(C)c(C)c2)cc1 | i | i
COc1ccc(OC)c(-c2ccc(SCC(=O)NC3CCCC3)nn2)c1 | i | i
COc1ccccc1NC(=O)Cn1cc(-c2ccccc2C)c(N2CCOCC2)n1 | i | nt
O=C(c1ccc(Cl)c(S(=O)(=O)N2CCCCCC2)c1)N1CCN(c2ccc(F)cc2)CC1 | i | nt
CCCCC1CCC(C(=O)Nn2cnc3c(cnn3-c3ccccc3)c2=O)CC1 (stereo not drawn) | i | i
Cc1cccc(C)c1OCC(O)Cn1c(C2CC2)nc2ccccc21 (stereo not drawn) | i | i
Cc1ccc(CNC(=O)CC2Nc3cc(C)c(C)cc3NC2=O)cc1 (stereo not drawn) | nt | +
Cc1cc2nc(N(CCN3CCOCC3)C(=O)c3ccco3)sc2cc1C | i | i
O=C(NCc1cccs1)NCC(O)(c1cccs1)C1CC1 (stereo not drawn) | i | i
O=C(NCCO)c1cc2c(=O)n3ccccc3nc2n1Cc1ccccc1 | i | i
CCOC(=O)c1sc2cccc(F)c2c1S(=O)(=O)Nc1cc(Cl)c(OC)cc1OC | nt | +
COC(=O)c1c(N)n(C2CCCC2)c2nc3ccccc3nc12 | i | i
COc1ccc(NC(=O)NCCNc2cc(N(C)C)nc(C)n2)cc1Cl | i | nt
O=C(C1CCCC1)N1CCN(c2ccc(-c3ccc(Cl)cc3)nn2)CC1 | i | +
O=C(Nc1ccc(F)c(Cl)c1)c1cc(C2CC2)n(C2CCS(=O)(=O)C2)n1 (stereo not drawn) | i | +
CCCCn1c(SCc2nc(-c3ccc(Cl)cc3)no2)nc2ccsc2c1=O | i | +
O=C(c1cccs1)N1CCN(c2cc(N3CCCC3)ncn2)CC1 | i | +
O=C(Nc1ccc(F)c(Cl)c1)N1CCC2(CC1)NC(=O)N(CCc1ccccc1)C2=O | i | +
